In all, about 16,000 sequences were measured (“rpm ratio (pull-down/input)”: median about 0.5, highest 2% from about 5.5 on). The list comes from a sample in which the highest values are over-represented; it also holds similar and randomly drawn sequences.

The target of the assay is T1, MBP-FoxP3dN (Mus musculus, UniProt Q99JB6 188-423).
T1 sequence: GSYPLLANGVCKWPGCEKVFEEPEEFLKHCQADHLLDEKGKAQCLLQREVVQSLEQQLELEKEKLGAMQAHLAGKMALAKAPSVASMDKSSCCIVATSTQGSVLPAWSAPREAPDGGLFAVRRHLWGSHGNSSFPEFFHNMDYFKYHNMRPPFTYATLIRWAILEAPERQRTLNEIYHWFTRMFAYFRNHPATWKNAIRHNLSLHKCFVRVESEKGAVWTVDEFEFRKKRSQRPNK
Kind of assay: PD-seq (MBP pull-down with sequencing); 20 mM Tris-HCl pH 7.5, 100 mM NaCl, 1.5 mM MgCl2, 0.4 uM protein, 0.1 uM dsDNA library, 30 min, room temperature, amylose pull-down; high values mean tight binding. As to conditions: protein: recombinant; tags: His6-MBP; chain copies: 2; dsDNA, one strand shown. Summed up:
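Amylose resin was used to capture complexes formed during 30 min at room temperature in Tris pH 7.5 buffer with NaCl and MgCl2 between 0.4 µM His6-MBP-tagged mouse FoxP3 or FoxP1 fragment lacking the N-terminus, expressed in E. coli, and 0.1 µM Klenow-filled double-stranded degenerate DNA library. After three washes, the DNA was released with proteinase K, barcoded by PCR and sequenced on Illumina. Binding is pooled-replicate reads-per-million enrichment, pull-down over input.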
With “GATGATTGTTCTCCCAGCTGATGAATTCTTACGCTCGAGTAAACAAATTTTCCTAATCTTTCTGTTCAAGCGCCATCTAC”, the binding signal was 0.256 RPM ratio (pull-down/input).

“GATGATTGTTCTCCCAGCTGATGAATTCTTTTATTCGAGTAAACAAATTTTCCTAATCTTTCTGTTCAAGCGCCATCTAC”: the binding signal is 0.35 RPM ratio (pull-down/input).

With “GATGATTGTTCTCCCAGCTGATGAATTTTCCTTCTCGAGTAAACAAATTTTCCTAATCTTTCTGTTCAAGCGCCATCTAC”, the binding signal was 0.258 RPM ratio (pull-down/input).

In the case of “GATGATTGTTCTCCCAGCTGATGAATTGCCTCTCTCGAGTAAACAAATTTTCCTAATCTTTCTGTTCAAGCGCCATCTAC”, the binding signal was 1.04 RPM ratio (pull-down/input).

As for “GATGATTGTTCTCCCAGCTGATGAATTTGTGTATTCGAGTAAACAAATTTTCCTAATCTTTCTGTTCAAGCGCCATCTAC”, the binding signal was 6.95 RPM ratio (pull-down/input).

Turning to “GATGATTGTTCTCCCAGCTGATGAATTTTTACGATCGAGTAAACAAATTTTCCTAATCTTTCTGTTCAAGCGCCATCTAC”, the binding signal is 0.226 RPM ratio (pull-down/input).

As to “GATGATTGTTCTCCCAGCTGATGAATTCGGCAAGTCGAGTAAACAAATTTTCCTAATCTTTCTGTTCAAGCGCCATCTAC”, the binding signal is 1.34 RPM ratio (pull-down/input).

With “GATGATTGTTCTCCCAGCTGATGAATTCGCATTCTCGAGTAAACAAATTTTCCTAATCTTTCTGTTCAAGCGCCATCTAC”, the binding signal is 4.89 RPM ratio (pull-down/input).

Consider “GATGATTGTTCTCCCAGCTGATGAATTTGGTGCCTCGAGTAAACAAATTTTCCTAATCTTTCTGTTCAAGCGCCATCTAC”, for which the binding signal is 1.91 RPM ratio (pull-down/input).

In the case of “GATGATTGTTCTCCCAGCTGATGAATTTCCACGTTCGAGTAAACAAATTTTCCTAATCTTTCTGTTCAAGCGCCATCTAC”, the binding signal is 0.311 RPM ratio (pull-down/input).

Turning to “GATGATTGTTCTCCCAGCTGATGAATTCGTAGCATCGAGTAAACAAATTTTCCTAATCTTTCTGTTCAAGCGCCATCTAC”, the binding signal was 1.31 RPM ratio (pull-down/input).

For “GATGATTGTTCTCCCAGCTGATGAATTTTGCCTTTCGAGTAAACAAATTTTCCTAATCTTTCTGTTCAAGCGCCATCTAC”, the binding signal was 5.56 RPM ratio (pull-down/input).

Take “GATGATTGTTCTCCCAGCTGATGAATTAAATCTCTCGAGTAAACAAATTTTCCTAATCTTTCTGTTCAAGCGCCATCTAC”: the binding signal was 0.29 RPM ratio (pull-down/input).

Regarding “GATGATTGTTCTCCCAGCTGATGAATTTGACTTTTCGAGTAAACAAATTTTCCTAATCTTTCTGTTCAAGCGCCATCTAC”, the binding signal is 0.49 RPM ratio (pull-down/input).

As for “GATGATTGTTCTCCCAGCTGATGAATTCGCAAACTCGAGTAAACAAATTTTCCTAATCTTTCTGTTCAAGCGCCATCTAC”, the binding signal is 0.431 RPM ratio (pull-down/input).

In the case of “GATGATTGTTCTCCCAGCTGATGAATTGCATTGTTCGAGTAAACAAATTTTCCTAATCTTTCTGTTCAAGCGCCATCTAC”, the binding signal is 4.05 RPM ratio (pull-down/input).

Consider “GATGATTGTTCTCCCAGCTGATGAATTCGTGGTTTCGAGTAAACAAATTTTCCTAATCTTTCTGTTCAAGCGCCATCTAC”, for which the binding signal was 1.35 RPM ratio (pull-down/input).

Consider “GATGATTGTTCTCCCAGCTGATGAATTCCTCGTATCGAGTAAACAAATTTTCCTAATCTTTCTGTTCAAGCGCCATCTAC”, for which the binding signal is 0.403 RPM ratio (pull-down/input).

For “GATGATTGTTCTCCCAGCTGATGAATTTCTGTTGTCGAGTAAACAAATTTTCCTAATCTTTCTGTTCAAGCGCCATCTAC”, the binding signal is 1.28 RPM ratio (pull-down/input).

In the case of “GATGATTGTTCTCCCAGCTGATGAATTCTTAGTTTCGAGTAAACAAATTTTCCTAATCTTTCTGTTCAAGCGCCATCTAC”, the binding signal is 0.302 RPM ratio (pull-down/input).

Regarding “GATGATTGTTCTCCCAGCTGATGAATTAGGCACGTCGAGTAAACAAATTTTCCTAATCTTTCTGTTCAAGCGCCATCTAC”, the binding signal was 1.03 RPM ratio (pull-down/input).

With “GATGATTGTTCTCCCAGCTGATGAATTGCATCCTTCGAGTAAACAAATTTTCCTAATCTTTCTGTTCAAGCGCCATCTAC”, the binding signal is 5.53 RPM ratio (pull-down/input).

Turning to “GATGATTGTTCTCCCAGCTGATGAATTAAGACGATCGAGTAAACAAATTTTCCTAATCTTTCTGTTCAAGCGCCATCTAC”, the binding signal is 0.207 RPM ratio (pull-down/input).

“GATGATTGTTCTCCCAGCTGATGAATTACTCATCTCGAGTAAACAAATTTTCCTAATCTTTCTGTTCAAGCGCCATCTAC”: the binding signal is 0.431 RPM ratio (pull-down/input).

For “GATGATTGTTCTCCCAGCTGATGAATTGCTCACATCGAGTAAACAAATTTTCCTAATCTTTCTGTTCAAGCGCCATCTAC”, the binding signal is 0.686 RPM ratio (pull-down/input).

“GATGATTGTTCTCCCAGCTGATGAATTGCAAGCGTCGAGTAAACAAATTTTCCTAATCTTTCTGTTCAAGCGCCATCTAC”: the binding signal is 0.974 RPM ratio (pull-down/input).

Turning to “GATGATTGTTCTCCCAGCTGATGAATTGAGTATATCGAGTAAACAAATTTTCCTAATCTTTCTGTTCAAGCGCCATCTAC”, the binding signal is 1.7 RPM ratio (pull-down/input).

“GATGATTGTTCTCCCAGCTGATGAATTGTTTTGATCGAGTAAACAAATTTTCCTAATCTTTCTGTTCAAGCGCCATCTAC”: the binding signal is 4.03 RPM ratio (pull-down/input).

As to “GATGATTGTTCTCCCAGCTGATGAATTGTCCCTGTCGAGTAAACAAATTTTCCTAATCTTTCTGTTCAAGCGCCATCTAC”, the binding signal is 0.319 RPM ratio (pull-down/input).

On to “GATGATTGTTCTCCCAGCTGATGAATTTATTTGGTCGAGTAAACAAATTTTCCTAATCTTTCTGTTCAAGCGCCATCTAC”, for which the binding signal was 6.15 RPM ratio (pull-down/input).

On to “GATGATTGTTCTCCCAGCTGATGAATTGTTCACGTCGAGTAAACAAATTTTCCTAATCTTTCTGTTCAAGCGCCATCTAC”, for which the binding signal is 0.396 RPM ratio (pull-down/input).

The values are drawn from PMC12820563, “FoxP3 forms a head-to-head dimer in vivo and stabilizes its multimerization on adjacent microsatellites”.
